PubChem BioAssay AID1159580 (chemical genetic matrix, 2015)
Several values for one entry are separate records, joined by “and”; a condition that tells them apart may be missing. Identical values can stand only once. Out of some 5,500 compounds screened, about 2,000 (36%) were called active. Roughly 18% stayed inconclusive and do not appear here. The list shows a part of the results. Unmarked numbers belong to inactive results. Cut-off read from the data, not from the text of the source: active = normalized growth mostly below about 0.91 (no sharp cut-off); inconclusive = no clear call, values can overlap the other calls; inactive = mostly above about 0.92.

Experiment: chemical genetic growth profiling, strain panel (AID 1159580);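 note: tested at 20 µM; growth read once vehicle control cultures reached saturation at 30 °C; 1 = growth at the plate median or of vehicle wells; lower values mean less growth of the strain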
Conditions: S. cerevisiae deletion strains, growth OD

With CC(=O)[C@@]1(O)CCC2C3CCC4=CC(=O)CC[C@]4(C)C3CC[C@@]21C (stereo partly drawn) the normalized growth (locus YAL021C, strain ccr4, hits give low values) was 0.99, the normalized growth (locus YAL026C, strain drs2, hits give low values) was 0.992 and the normalized growth (locus YAL030W, strain snc1, hits give low values) was 0.998. It also gave a normalized growth (locus YBL061C, strain skt5, hits give low values) of 0.991, a normalized growth (locus YBR009C, strain hhf1, hits give low values) of 0.995 and a normalized growth (locus YBR021W, strain FUR4, hits give low values) of 1.01. It also gave a normalized growth (locus YBR023C, strain chs3, hits give low values) of 0.995, a normalized growth (locus YBR171W, strain sec66, hits give low values) of 0.985 and a normalized growth (locus YBR229C, strain ROT2, hits give low values) of 0.993. For the same molecule, the normalized growth (locus YBR231C, strain swc5, hits give low values) was 0.999, the normalized growth (locus YBR279W, strain paf1, hits give low values) was 0.986 and the normalized growth (locus YCL011C, strain gbp2, hits give low values) was 0.997. The normalized growth (locus YCL016C, strain dcc1, hits give low values) was 0.992, the normalized growth (locus YCL029C, strain bik1, hits give low values) was 1.01 and the normalized growth (locus YCL061C, strain MRC1, hits give low values) was 0.987. It also gave a normalized growth (locus YCL069W, strain vba3, hits give low values) of 0.996, a normalized growth (locus YCR088W, strain abp1, hits give low values) of 0.988 and a normalized growth (locus YDL005C, strain med2, hits give low values) of 0.975. It also gave a normalized growth (locus YDL035C, strain GPR1, hits give low values) of 1.01, a normalized growth (locus YDL040C, strain nat1, hits give low values) of 0.993 and a normalized growth (locus YDL074C, strain BRE1, hits give low values) of 1.04. The normalized growth (locus YDL101C, strain DUN1, hits give low values) was 0.996, the normalized growth (locus YDL134C, strain PPH21, hits give low values) was 0.99 and the normalized growth (locus YDL185W, strain tfp1, hits give low values) was 1.01. It also gave a normalized growth (locus YDL192W, strain arf1, hits give low values) of 0.992, a normalized growth (locus YDR001C, strain nth1, hits give low values) of 0.989 and a normalized growth (locus YDR069C, strain doa4, hits give low values) of 0.996. For the same molecule, the normalized growth (locus YDR101C, strain arx1, hits give low values) was 1.04, the normalized growth (locus YDR137W, strain rgp1, hits give low values) was 0.815 (active) and the normalized growth (locus YDR159W, strain sac3, hits give low values) was 0.931. The normalized growth (locus YDR162C, strain NBP2, hits give low values) was 0.977, the normalized growth (locus YDR195W, strain ref2) was 0.995 and the normalized growth (locus YDR297W, strain sur2, hits give low values) was 0.994. It also gave a normalized growth (locus YDR318W, strain mcm21, hits give low values) of 0.99, a normalized growth (locus YDR334W, strain swr1, hits give low values) of 0.992 and a normalized growth (locus YDR335W, strain msn5, hits give low values) of 1.01. The normalized growth (locus YDR388W, hits give low values) was 1.01, the normalized growth (locus YDR392W, strain spt3, hits give low values) was 0.891 and the normalized growth (locus YDR502C, strain sam2, hits give low values) was 1.01. For the same molecule, the normalized growth (locus YEL003W, strain gim4, hits give low values) was 0.999, the normalized growth (locus YEL037C, strain rad23, hits give low values) was 0.993 and the normalized growth (locus YEL061C, strain CIN8 (second series), hits give low values) was 0.993. The normalized growth (locus YEL061C, strain CIN8, hits give low values) was 0.995, the normalized growth (locus YER015W, strain faa2, hits give low values) was 0.998 and the normalized growth (locus YER016W, strain bim1, hits give low values) was 0.99. It also gave a normalized growth (locus YER110C, hits give low values) of 1.01, a normalized growth (locus YER111C, strain swi4, hits give low values) of 0.987 and a normalized growth (locus YER155C, strain BEM2 (second series), hits give low values) of 0.995. The normalized growth (locus YER155C, strain BEM2, hits give low values) was 1, the normalized growth (locus YER167W, strain BCK2, hits give low values) was 0.994 and the normalized growth (locus YFR010W, strain ubp6, hits give low values) was 1.01. For the same molecule, the normalized growth (locus YGL078C, strain dbp3, hits give low values) was 1.04, the normalized growth (locus YGL086W, strain mad1, hits give low values) was 1.03 and the normalized growth (locus YGL167C, strain pmr1, hits give low values) was 0.983. The normalized growth (locus YGL173C, strain kem1, hits give low values) was 0.99, the normalized growth (locus YGL227W, strain vid30, hits give low values) was 0.994 and the normalized growth (locus YGL240W, strain doc1, hits give low values) was 0.989. For the same molecule, the normalized growth (locus YGL248W, strain PDE1, hits give low values) was 0.985, the normalized growth (locus YGL253W, strain hxk2, hits give low values) was 0.997 and the normalized growth (locus YGR078C, strain PAC10, hits give low values) was 0.991. It also gave a normalized growth (locus YGR135W, strain pre9, hits give low values) of 0.966, a normalized growth (locus YGR252W, strain gcn5, hits give low values) of 1.04 and a normalized growth (locus YHR013C, strain ard1, hits give low values) of 0.989. The normalized growth (locus YHR027C, strain rpn1, hits give low values) was 0.992, the normalized growth (locus YHR030C, strain SLT2, hits give low values) was 1 and 0.968 and the normalized growth (locus YHR079C, strain IRE1 (second series), hits give low values) was 1.01. The normalized growth (locus YHR079C, strain IRE1, hits give low values) was 0.983, the normalized growth (locus YHR094C, strain hxt1, hits give low values) was 0.999 and the normalized growth (locus YHR129C, strain ARP1, hits give low values) was 0.993. The normalized growth (locus YHR142W, strain chs7, hits give low values) was 0.993, the normalized growth (locus YHR200W, strain rpn10, hits give low values) was 1.02 and the normalized growth (locus YIL066C, strain RNR3, hits give low values) was 0.994. It also gave a normalized growth (locus YIL073C, strain SPO22, hits give low values) of 1.03, a normalized growth (locus YIL125W, strain kgd1, hits give low values) of 1.03 and a normalized growth (locus YIR030C, strain dcg1, hits give low values) of 1.01. For the same molecule, the normalized growth (locus YJL092W, strain hpr5, hits give low values) was 0.991, the normalized growth (locus YJL095W, strain BCK1 (second series), hits give low values) was 0.992 and the normalized growth (locus YJL095W, strain BCK1, hits give low values) was 0.96 and 0.984. It also gave a normalized growth (locus YJL115W, strain asf1, hits give low values) of 0.987, a normalized growth (locus YJL129C, strain trk1, hits give low values) of 0.955 and a normalized growth (locus YJL134W, strain LCB3, hits give low values) of 0.998. For the same molecule, the normalized growth (locus YJL154C, strain vps35, hits give low values) was 0.987, the normalized growth (locus YJL164C, strain tpk1, hits give low values) was 0.985 and the normalized growth (locus YJL166W, strain qcr8, hits give low values) was 0.998. The normalized growth (locus YJL168C, strain set2, hits give low values) was 1, the normalized growth (locus YJL187C, strain SWE1 (second series), hits give low values) was 0.994 and the normalized growth (locus YJL187C, strain SWE1, hits give low values) was 0.997. It also gave a normalized growth (locus YJR043C, strain POL32, hits give low values) of 1.05.
